3T3 cytotox – Cytotoxic Profiling in NIH 3T3 Cell Line of Diverse Libraries Using Quantitative High-Throughput Screening. 94,000 tested, 4.3% active. Potency, µM (series often up to 96.7 µM), inactives show top-dose activity change, negative = cytotoxicity, actives largely listed as inhibitors. AID 1345082, 2018. NIH 3T3 viability, CellTiter-Glo ATP luminescence, 48-72 h; also: nearly all actives have a fitted effect of over 55% in size
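First NIH 3T3 cells are plated at 400 cells/well; next compound is pinned in; then plates incubate 48 or 72 hr at 37 °C; finally CellTiter-Glo is added and luminescence read after 10 min.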
GPT2 inh – Primary qHTS assay for inhibitors of Glutamate pyruvate transaminase 2 (GPT2); Recombinant GPT2, coupled pyruvate oxidase/HRP Amplex Red fluorescence; Alanine aminotransferase 2 (Homo sapiens), Q8TD30; Potency, µM (series often up to 57.7 µM), for the others: at the highest dose activity change, negative = inhibition, usual class: inhibitors; 100,000 tested, 0.25% active; also: nearly all actives have a fitted effect of over 60% in size
Target sequence (Q8TD30 whole entry, looked up): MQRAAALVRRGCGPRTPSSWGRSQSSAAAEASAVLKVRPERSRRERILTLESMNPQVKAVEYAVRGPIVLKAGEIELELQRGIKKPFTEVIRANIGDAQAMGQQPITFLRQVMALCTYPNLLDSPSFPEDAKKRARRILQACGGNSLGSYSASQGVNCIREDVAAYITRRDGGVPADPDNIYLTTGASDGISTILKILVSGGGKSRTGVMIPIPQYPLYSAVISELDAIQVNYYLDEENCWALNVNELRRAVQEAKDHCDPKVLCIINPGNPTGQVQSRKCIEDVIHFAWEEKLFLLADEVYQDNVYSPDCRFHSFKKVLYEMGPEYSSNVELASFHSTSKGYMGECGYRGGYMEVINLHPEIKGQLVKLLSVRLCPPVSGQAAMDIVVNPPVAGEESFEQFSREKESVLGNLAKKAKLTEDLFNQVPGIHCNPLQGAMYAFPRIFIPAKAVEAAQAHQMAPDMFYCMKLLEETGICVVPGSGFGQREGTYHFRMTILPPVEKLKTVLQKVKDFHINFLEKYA
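Fluorescence read-out: pyruvate from GPT2 turnover coupled to pyruvate oxidase, HRP and Amplex Red (0.2mM ThPP, 0.2U/mL PO and HRP, 50uM Amplex final). Substrates 250uM a-KG, 2mM L-alanine; enzyme 10ng/uL; 30 min RT.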
hNpr1 antagonist – Natriuretic polypeptide receptor (hNpr1) antagonism - Primary qHTS; HEK293 hNpr1 GloSensor cGMP, ANP-stimulated luminescence; Potency, µM (highest dose often 46.3 µM), for the others: top-dose activity change, negative = inhibition, usual class: inhibitors; 76,000 tested, 1.6% active; AID 1347048, 2019; calls by dose curve; also: nearly all actives have a fitted effect of over 60% in size
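Compound pre-incubated 30 min at room temperature on GloSensor-loaded HEK293 cells stably carrying hNpr1 and the pGS-40F cGMP biosensor. Stimulation uses hNppA at 0.1 nM final; luminescence is taken at baseline and 20 min post-agonist.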
FLuc inh – Firefly luciferase inhibition profiling of diverse chemical library using quantitative high-throughput screening; Luciferin 4-monooxygenase (Photinus pyralis), P08659; purified P. pyralis luciferase, luminescence, biochemical; Potency, µM (titrated, usually from 115 µM), usual class: inhibitors; 76,000 tested, 2.5% active; AID 1347043, 2019; also: nearly all actives have a fitted effect of over 65% in size
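Purified P. pyralis luciferase (10nM final) in 50mM Tris acetate pH 7.5, 10mM Mg acetate, 0.01% Tween-20, 0.05% BSA with 10uM D-luciferin and 10uM ATP. Compounds titrated qHTS. Luminescence imaged on CCD.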
HEK cytotox – Cytotoxic Profiling in HEK 293 Cell Line of Diverse Libraries Using Quantitative High-Throughput Screening; HEK 293 viability, ATP luminescence (CellTiter-Glo), 48-72 h; Potency, µM (top dose mostly 115 µM), inactives show at the top dose activity change, negative = cytotoxicity, actives largely listed as inhibitors; 94,000 tested, 6.6% active; AID 1345083, 2018; also: nearly all actives have a fitted effect of over 60% in size
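Read-out: CellTiter-Glo ATP luminescence. Cells: HEK 293, 250 cells/well. Exposure: 48 or 72 hr, 37 degree Celsius.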
The depositor's hits bear a star; i = inactive; ? = inconclusive; . = not tested or not shown; [ ] = another dose, or the depositor's remark. Most compounds without a hit are left out; they make up all but 10% or so of the library. Unless noted, calls follow the shape of the dose curve; as a rule, active = well fitted curve in the direction sought with a large enough effect; inconclusive = small, poorly fitted or top-dose-only effect, or another doubt; inactive = no such curve, though single readings can be large; an effect the other way counts as inactive or inconclusive. % is scaled to controls: 0 for no effect and ±100 for the full control effect; potency is read from the fitted curve at half-maximal effect.

SMILES | 3T3 cytotox | GPT2 inh | hNpr1 antagonist | FLuc inh | HEK cytotox
CC(C)(C)CC(=O)N1CCN(c2nc(-c3ccccc3)nc3c2CCC3)CC1 | 4.6% | -6.3% | -1.4% | i | 0.5%
Cc1nc(CN2C(=O)OC3(CCN(C(=O)Cc4ccccn4)CC3)C2(C)c2ccccc2)cs1 (centres undefined) | ? | ? | -6.8% | i | -18.2%
Cc1nn(-c2ccccc2)c2c1C(C(C)C)N(C1CCN(C(=O)N(C)C)CC1)C2=O (centres undefined) | ? | . | . | . | 44.7µM*
CC(C)CN(Cc1cccnc1)C1CN(C(=O)CC2CCCCC2)C1 | 5.62µM* | 4.6% | -16.0% | i | ?
COc1ccc(NC(=O)c2cc3n(n2)CC(c2ccc4c(c2)OCO4)OC3)c(OC)c1 (centres undefined) | ? | i | -4.6% | i | ?
COc1ccc(C(=O)N2CCCC(C(=O)N3CCC(N4CCOCC4=O)CC3)C2)cc1 (centres undefined) | -25.8% | i | . | . | -4.6%
O=C(Cn1cccc1-c1nc(-c2ccccc2)no1)NCCCc1ccccc1 | -2.8% | i | -17.1% | i | 44.7µM*
CN1C(=O)C2(CCN(C(=O)c3ccn(C(C)(C)C)c3)CC2)c2ccccc21 | -21.6% | -24.4% | 5.9% | i | ?
COCC(=O)N1CCN(C(=O)c2cccc(-c3ccccn3)c2)CC1 | -16.7% | i | . | . | -14.2%
CCc1ccccc1NC(=O)Cn1c(N2CCc3ccccc3C2)nc(C)cc1=O | 17.8µM* | ? | ? | i | ?
Cc1nc(CN2CC3(CCN(C)C3)c3cc(C(=O)NCC4CC4)ccc32)cs1 (centres undefined) | ? | -24.1%[88.5 µM] | 0.8%[70.6 µM] | i | -36.9%[172 µM]
COc1ccc(CNC(=O)C[C@@H]2CCNC[C@@H]2Cc2cc(CN(C)Cc3ccccc3)on2)cc1 | -20.2% | i | -2.9% | i | 39.8µM*
c1ccc(Cn2c(-c3ccc(OCC(C4CCNCC4)n4c(-c5ccccc5)nc5ccccc54)cc3)nc3ccccc32)cc1 (centres undefined) | . | i | . | . | .
COc1ccccc1C(=O)Nc1cccc(-c2nnc3n2CCCC3)c1 | -24.2% | i | 3.2% | ? | -4.3%
O=C(Nc1cccc2ccccc12)O[C@@H]1CO[C@H]2[C@@H]1OC[C@@H]2NC(=O)C1CCC1 | -5.6%[174 µM] | i | -1.8%[70.6 µM] | i | -7.9%[172 µM]
O=C(CC(c1cccc([N+](=O)[O-])c1)c1c[nH]c2ccccc12)NCc1ccccc1 (centres undefined) | ? | ? | -13.7% | i | ?
O=C(Nc1ccc2c(c1)OCCO2)N1CCC2(CC1)CC(Cc1ccccc1)CCO2 (centres undefined) | ? | -1.0% | . | . | ?
Cc1nnc2ccc(N3CCCN(C(=O)C4CCCC4)CC3)nn12 | -3.5% | . | . | . | -3.9%
COC[C@@H]1[C@H](C(=O)NCCC(C)C)CCC(=O)N1C | -1.6% | -4.1% | . | . | -5.7%
Cc1ccc(C(=O)N2CCN(c3cc(-c4ccccc4)[nH]n3)CC2)cc1 | ? | 1.4% | ? | i | ?
CN(C)CCNC(=O)C1(C)CN(Cc2ccccc2)Cc2ccc(Nc3ccccc3)nc21 (centres undefined) | 15.8µM* | -3.9% | 0.5% | i | 28.2µM*
COc1ccc(OC)c(C(O)Cn2ccn3nc(-c4cccs4)cc3c2=O)c1 (centres undefined) | ? | -5.9% | -14.1% | i | 35.5µM*
COc1ccccc1CN1CCC[C@H]1c1nc(-c2ccc(F)cn2)no1 | -21.2%[174 µM] | 2.6%[88.5 µM] | 3.6%[70.6 µM] | i | 17.8µM*
CC#CCn1cc2c3c(cccc31)[C@H](CC(C)C)N[C@H](C(=O)NCCNC(C)=O)C2 | ? | 1.3%[88.5 µM] | -1.6%[70.6 µM] | i | 100µM*
CC(c1ccc(F)cc1)N1Cc2cc(NC(=O)c3cccs3)ccc2OCC1=O (centres undefined) | ? | i | ? | i | 22.4µM*
SMILES | 3T3 cytotox | GPT2 inh | hNpr1 antagonist | FLuc inh | HEK cytotox
Cc1ccccc1-c1cnc2n[nH]c(-c3ccccc3)c2n1 | 50.1µM* | -3.7%[88.5 µM] | -22.7%[70.6 µM] | i | 89.1µM*
COc1ccc(CN2Cc3cc(NC(=O)c4ccc(F)cc4)ccc3OC(C)C2=O)c(OC)c1 (centres undefined) | -18.1% | -18.7% | -7.8% | i | ?
CCOc1cccc2c1OC[C@@H]1CN(CCC#N)C(=O)CCN(C(=O)c3ccc(C)cc3)[C@H]21 | ? | . | . | . | -25.3%
O=C(c1ccccc1Cl)N1CCCC(C(=O)N2CCC(c3nc4ncccc4[nH]3)C2)C1 (centres undefined) | -22.0% | 0.4% | . | . | i
Cc1cc(NC(=O)CN2C(=O)NC(c3ccc(Cl)cc3)C3=C2COC3=O)ccc1Br (centres undefined) | 25.1µM* | i | -24.7% | i | ?
COC(=O)CNC(=O)C1CCCN(Cc2cccc(-c3ccc(F)cc3F)c2)C1 (centres undefined) | ? | -5.6% | . | . | -27.5%
O=c1[nH]c(C2CCCN(Cc3ccc(C(F)(F)F)cc3)C2)nn1-c1ccc(Cl)cc1 (centres undefined) | -30.8% | 0.7% | -14.5% | i | 0.0%
O=C(c1ccccc1F)N1CCC2(CC1)CC(=O)N(c1ccccc1)c1ccccc1O2 | ? | -1.6% | 21.2% | i | 79.4µM*
Cc1nn(-c2ccc(C(F)(F)F)cc2)c(C)c1[C@@H]1C=C[C@@H](NC(=O)C2CCCCC2)C1 | ? | i | ? | i | ?
O=C(Cc1cccc(F)c1)N1CCC(Cc2nc(-c3cnccn3)no2)CC1 | ? | 0.8% | 5.6% | i | -7.8%
Cc1cc(C)c(CNC(=O)c2nc(-c3ccc(F)cc3)cc3c2ccn3C(C)C)c(=O)[nH]1 | 44.7µM* | i | 2.7%[70.6 µM] | i | 50.1µM*
Cc1ccc(NC(=O)c2cc3n(n2)CC(c2ccc4c(c2)OCO4)OC3)cc1F (centres undefined) | -25.6% | i | ? | i | 39.8µM*
c1ccc(-c2nnc([C@H]3CCN(Cc4ccco4)C3)o2)cc1 | -8.3%[174 µM] | i | -2.2%[70.6 µM] | 50.1µM* | ?
CN(C)c1cc(=O)c2ccnc(N3CCN(c4ccccn4)CC3)c2o1 | ? | i | 1.5%[70.6 µM] | i | -2.1%[172 µM]
CC(C)CCN1CCCC2(COc3ccccc3C(=O)N2)C1 (centres undefined) | ? | i | 4.1%[70.6 µM] | i | ?
O=C(NCC1CCN(c2cc(-c3ccc(F)cc3)[nH]n2)CC1)c1n[nH]c2c1CCCC2 | 35.5µM* | ? | ? | ? | 39.8µM*
Cc1cc(C)c(CNC(=O)c2nc(-c3ccc(CO)cc3)cc3c2ccn3C(C)C)c(=O)[nH]1 | ? | -7.0% | 3.6% | i | 79.4µM*
O=C(c1ccccc1)N1CCC2(CC1)C(=NC1CCCCC1)NC(=O)N2c1cc(F)cc(F)c1 | 31.6µM* | ? | . | . | -9.4%
CN(C)CCNC(=O)c1ccc2c(c1)C1(CCN(CC3CC3)C1)CN2Cc1ccccc1 (centres undefined) | 31.6µM* | -9.6%[88.5 µM] | -9.0%[70.6 µM] | i | 44.7µM*
Cn1nc(C(=O)N2CCC[C@H](n3c(=O)n(CC4CC4)c4cccnc43)C2)c2ccccc21 | ? | i | . | . | 31.6µM*
